The list is not random: actives were taken first. Their share in the collection is about 8.9%.
12-hLO inh – qHTS Assay for Inhibitors of 12-hLO (12-human lipoxygenase); Polyunsaturated fatty acid lipoxygenase ALOX12 (Homo sapiens), P18054; purified 12-hLO, xylenol orange hydroperoxide absorbance; Potency, µM (series often up to 57.1 µM), actives largely listed as inhibitors; 150,000 tested, 0.12% active; note: nearly all actives have a fitted effect of over 55% in size
Target sequence (P18054 whole entry, looked up): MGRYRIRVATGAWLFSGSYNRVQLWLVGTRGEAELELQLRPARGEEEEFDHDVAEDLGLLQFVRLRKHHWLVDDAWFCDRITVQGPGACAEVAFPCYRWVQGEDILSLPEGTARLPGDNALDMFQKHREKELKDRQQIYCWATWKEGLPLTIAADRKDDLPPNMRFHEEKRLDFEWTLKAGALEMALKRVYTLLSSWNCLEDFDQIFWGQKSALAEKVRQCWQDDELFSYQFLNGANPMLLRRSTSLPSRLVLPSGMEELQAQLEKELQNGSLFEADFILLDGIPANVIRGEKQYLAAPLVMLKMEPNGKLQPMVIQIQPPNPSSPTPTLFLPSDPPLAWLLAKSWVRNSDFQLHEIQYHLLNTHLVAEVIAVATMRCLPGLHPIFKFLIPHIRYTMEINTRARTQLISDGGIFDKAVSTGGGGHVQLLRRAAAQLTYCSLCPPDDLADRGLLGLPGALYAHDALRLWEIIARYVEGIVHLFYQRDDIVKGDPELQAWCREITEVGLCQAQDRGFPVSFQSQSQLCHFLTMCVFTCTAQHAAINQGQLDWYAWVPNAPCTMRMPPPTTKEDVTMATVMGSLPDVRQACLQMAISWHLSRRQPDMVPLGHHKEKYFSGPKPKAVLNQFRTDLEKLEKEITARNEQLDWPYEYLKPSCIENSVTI
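Xylenol orange chromogenic assay: hydroperoxide from 12hLO oxidises Fe(II), giving red-shifted Fe(III)-XO absorbance. Conditions: 150 nM enzyme, 40 uM arachidonic acid, 25 mM Hepes pH 7.0, 0.01% Triton X-100, 30 min, room temperature.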
NPSR antagonist – qHTS Assay for Antagonists of the Neuropeptide S Receptor: cAMP Signal Transduction; 220,000 tested, 1% active; Q6W5P4; AID 1461, 2008; Potency, µM (highest dose often 38.3 µM), actives largely listed as inhibitors; CHO-NPSR cells, cAMP TR-FRET, antagonist mode; note: nearly all actives have a fitted effect of over 50% in size
HPGD block – qHTS Assay for Inhibitors of HPGD (15-Hydroxyprostaglandin Dehydrogenase); purified HPGD, NADH fluorescence kinetic, PGE2 substrate; 15-hydroxyprostaglandin dehydrogenase [NAD(+)] (Homo sapiens), P15428; 150,000 tested, 4.3% active; AID 894, 2007; Potency, µM, hits mostly inhibitors; active = well fitted inhibition curve with a large enough effect, not every such curve was filed as active; inconclusive = small, poorly fitted or top-dose-only effect, or another doubt; inactive = no such curve, though single readings can be large or run the other way
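NADH formation kinetics: reaction with 30 uM PGE2 and 1 mM NAD+ (final), 20 nM enzyme, Tris-HCl pH 8 with Tween 20, after 15 min compound preincubation at room temperature. Fluorescence change, last versus first of five reads.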
ALDH1A1 block – qHTS Assay for Inhibitors of Aldehyde Dehydrogenase 1 (ALDH1A1); Purified ALDH1A1, NADH fluorescence, propionaldehyde substrate; Potency, µM (highest dose often 75.3 µM), usual class: inhibitors; 220,000 tested, 7.3% active; AID 1030, 2008; active = well fitted inhibition curve with a large enough effect, not every such curve was filed as active; inconclusive = small, poorly fitted or top-dose-only effect, or another doubt; inactive = no such curve, though single readings can be large or run the other way
IMPase cell inh – qHTS Assay for Identifying the Cell-Membrane Permeable IMPase Inhibitors; CHO-M1 cells, IP1 accumulation, HTRF TR-FRET ratio; inhibition (IP1 accumulation), % at 46.1 µM; 120,000 tested, under 10 active; active = well fitted curve in the direction sought with a large enough effect in the signal ratio, not every such curve was filed as active; inconclusive = small, poorly fitted or top-dose-only effect, or a change in a side signal; inactive = no such curve, though single readings can be large or run the other way; the % refers to the signal ratio;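 note: cells stimulated with carbachol in lithium chloride buffer; higher means more IMPase inhibition seen as more IP1 and lower FRET ratio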
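CHO-M1, 2000 cells/well, cultured 16–30 h; cpd up to 46 uM; carbachol (50 uM solution, stimulation buffer w/ 50 mM LiCl, pH 7.4), 30 min 37C; IP-One TR-FRET, 10 min RT; Ex 320/Em 665, 620; Hill-fit AC50.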
IMPase Li cell – qHTS Assay for Identifying the Cell-Membrane Permeable IMPase Inhibitors: Potentiation with Lithium; Potency, µM (highest dose often 59.4 µM), actives largely listed as inhibitors; CHO-M1 cells, IP1 TR-FRET (IP-One), carbachol + lithium; 210,000 tested, 0.35% active;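 note: IP1 builds up when IMPase is blocked and the TR-FRET signal falls; nearly all actives have a fitted effect of over 50% in size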
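Readout is a homogeneous TR-FRET IP1 immunoassay (Ex 320, Em 665 and 620), where raised cytosolic IP1 lowers signal. Cells were CHO-M1 treated 30 min at 37C with test compounds plus a little lithium; AC50 values came from Hill-equation fitting.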
Hits are given with their value; – = inactive; ? = inconclusive; · = no result shown; [ ] = dose if it differs, or a comment. Unless noted, calls come from the whole dose curve; as a rule, active = well fitted curve in the direction sought with a large enough effect; inconclusive = small, poorly fitted or top-dose-only effect, or another doubt; inactive = no such curve, though single readings can be large; an effect the other way counts as inactive or inconclusive.

SMILES	12-hLO inh	NPSR antagonist	HPGD block	ALDH1A1 block	IMPase cell inh	IMPase Li cell
CC1CCCC(NC(=O)COC(=O)c2ccc(N(C)C)cc2)C1C (stereo not drawn)	–	–	?	–	–	–
O=C(CSc1nnnn1Cc1ccccc1)Nc1ccc2c(c1)OCCO2	–	–	–	8.91µM	–[9.22 µM]	–
CC1CN(C(=O)CSc2ncnc3sccc23)CC(C)O1 (stereo not drawn)	–	–	–	–	–	–
CN1CCN(C(=O)/C=C/c2ccc3c(c2)OCO3)CC1	–	–	?	–	·	–
Cc1ccc(-c2nc(=S)c3c(n2Cc2ccco2)CC(C)(C)OC3)cc1	–	–	–	?	–	4µM
Cc1ccccc1OCc1nnc(SCC(=O)Nc2ccc3c(c2)oc2ccccc23)n1C	–	?	?	14.1µM	–	–
COC(=O)C1=C(C)N=C2SC(C#N)=C(N)N2C1c1cccc(OC)c1 (stereo not drawn)	–	–	–	13µM	–	–
COC(=O)c1cc(C(=O)c2ccc(Cl)cc2)n2c(=O)/c(=C\N(C)C)sc12	·	–	·	0.25µM	·	–
Oc1ccc(/C=N/N2CCOCC2)c(O)c1O	·	–	·	7.1µM	·	–
CN1CCN(Cc2c(O)ccc3cc(-c4ccccn4)c(=O)oc23)CC1	·	–	·	?	·	–
O=[N+]([O-])c1cc(C(F)(F)F)ccc1N1CCC(O)CC1	·	–	·	11µM	·	–
COc1cccc(CNc2ccc3c(c2)CCC3)c1	–	–	–	12.6µM	–	–
CN(CC(=O)N1CC(=O)N(CCc2ccccc2)C(=O)C1)S(=O)(=O)c1cccc2nsnc12	–	–	–	?	–	–
CCN(CC)C(=O)c1sc2nc(-c3cccs3)cc(-c3cccs3)c2c1N	·	?	·	20µM	·	·
CC(C)Sc1nc2c(c(=O)n(C)c(=O)n2C)n1Cc1ccc(Cl)cc1	–	?	–	8.91µM	–	–
O=C(Nc1nc2ccccc2n1CCN1CCCCC1)C1CCCCC1	–	–	–	–	–	–
CCc1cc2cc(C)ccc2nc1SCC(=O)Nc1cc(C)on1	–	?	–	–	–	?
CCOC(=O)Cc1csc(NC(=S)NC(=O)c2ccccc2)n1	–	–	–	–	·	–
O=C(CSc1nnc(-c2ccccc2Cl)o1)N1CCCCC1	–	–	25µM	?	–	–
Cc1cc(NC(=S)NC(=O)c2ccccc2)ccc1-c1cc2ccccc2oc1=O	–	–	–	8.9µM	·	–
c1ccc(C(c2nnnn2C2CCCC2)N2CCN(c3nc4ccccc4s3)CC2)cc1 (stereo not drawn)	–	–	–	14µM	–	–
COc1ccc(N2CCN(C(=O)C(C)(C)Oc3ccc(Cl)cc3)CC2)cc1	–	?	–	10µM	–	–
CCCc1cc(=O)oc2cc(C)cc(O)c12	–	–	–	8.9µM	–	–
CCCC(=O)C1=C(O)C(C(=O)OC)C(C)(C)CC1=NC (stereo not drawn)	–	–	–	–	–	–
O=C(O)CCCCCCNS(=O)(=O)c1ccccc1	–	–	–	?	–	–
SMILES	12-hLO inh	NPSR antagonist	HPGD block	ALDH1A1 block	IMPase cell inh	IMPase Li cell
Cc1cc([N+](=O)[O-])cnc1NC(C)c1ccccc1 (stereo not drawn)	–	–	–	22µM	–	–
FC(F)(F)c1cccc(NC(=S)Nc2cccc(NC(=S)Nc3cccc(C(F)(F)F)c3)n2)c1	·	?	·	25.1µM	·	·
O=C(O)C1CCCCC1C(=O)Nc1ccccc1Nc1ccccc1 (stereo not drawn)	–	–	–	–	–	–
COc1ccc(Cc2nnc(NC(=O)c3c(-c4ccccc4)noc3C)s2)cc1OC	–	–	–	32µM	–	–
CSc1sc(C(=O)NCC2CC2)c2c1S(=O)(=O)N(C)c1ccccc1-2	·	–[7.67 µM]	·	·	·	·
O=C(CSc1ncn[nH]1)N1N=C(c2ccc(Cl)cc2)CC1c1ccco1 (stereo not drawn)	·	–	·	–	·	–
COc1ccc(-c2[nH]ncc2CNCC(C)(C)N2CCOCC2)cc1F	·	–	·	–	·	–
N#Cc1cc2c(nc1SCc1ccccc1)CCC2	–	?	–	?	–[0.369 µM]	?
COc1ccc(C(=O)Nc2ccc(S(=O)(=O)Nc3nccnc3OC)cc2)cc1OC	–	–	–	–	–	–
O=C(NC1CCCCCCC1)c1ccc2c(c1)OCO2	–	–	16µM	–	–	–
O=C(CN1CCN(S(=O)(=O)c2ccc(Br)cc2)CC1)N/N=C/c1cc([N+](=O)[O-])ccc1Cl	–	–	–	?	·	–
S=c1[nH]nc(COc2ccc3c(c2)OCO3)n1-c1ccccc1	?	–	25µM	14µM	–	–
Cc1cc(C)cc(NC(=O)c2snc3c(=O)[nH]cnc23)c1	–	–	–	–	–	–
COc1ccc(-n2nc(C)c3sc(C)nc3c2=O)cc1	·	–	·	?	·	·
C=CCNC(=S)NN=C1CCCCCCC1	·	–	·	0.89µM	·	–
CCOC(=O)CNc1c(-c2ccc(O)cc2)nc2ccc(Cl)cn12	–	–	–	7.1µM	–	–
Cc1ccnc(NC(c2cccnc2)c2ccc3cccnc3c2O)c1 (stereo not drawn)	·	–	·	10µM	·	–
Cc1ccc(NC(=O)c2cc(N3C(=O)C=CC3=O)ccc2N2CCOCC2)cc1	·	?	·	0.355µM	·	–
C/C(=N\Nc1nc2ccccc2s1)c1cccs1	13µM	–	14µM	–	·	–
CSCC[C@H](NC(=O)NCc1ccccc1F)C(=O)O	–	–	–	–	–	–
CCOC(=O)N1CCN(CC(=O)Nc2ccc(Oc3ccccc3)cc2)CC1	–	–	–	25.1µM	–	–
c1ccc(-c2nc(N3CCN(c4ccccc4)CC3)nc(-n3ccnc3)n2)cc1	–	?	·	–	–	·
Cn1cnnc1SCC(=O)NN(c1ccccc1)c1ccccc1	–	–	–	–	·	–
C[C@H](NC(=O)c1nc[nH]c1C(=O)N[C@@H](Cc1ccccc1)C(=O)OCc1ccccc1)c1ccccc1	·	–	·	5µM	·	–
COc1ccc(C=C2c3ccccc3C(=O)c3ccccc32)c(OC)c1	·	–	·	·	·	·
COc1ccc(-c2nc(N3CCCC3)[nH]c(=O)c2C#N)cc1	–	–	–	?	–	–
Cc1ccc([N+](=O)[O-])cc1-c1ccc(/C=N/NC(=O)CN2CCOCC2)o1	·	–	·	?	·	·

Assay outcomes (PubChem BioAssay)
